Laboratory results: PubChem BioAssay (Tox21)
Results filed as inconclusive are left out. Activity calls are given as the source filed them. Calls follow the shape of the full dose curve.

molecular target: Beta-2 adrenergic receptor (Homo sapiens) (UniProt P07550); assay: Adrenergic beta2 receptor (ADRB2) small molecule agonists, cell-based qHTS assay (AID 1963593); conditions: CHO-ADRB2 cells, cAMP HTRF, 30 min; series mostly up to 92.4 µM; activation: at the top concentration;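 also: CHO cells stably overexpressing human ADRB2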
Procedure, shortened: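 CHO cells stably over-expressing ADRB2 were plated overnight at 37C, then dosed with compounds plus a stimulation mix containing 100uM IBMX and 25uM Ro-20-1724 for 0.5hr at room temperature. cAMP was measured by HTRF competition, 1hr.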
% is scaled to controls: 0 for no effect and ±100 for the full control effect.

Beta-2 adrenergic receptor (Homo sapiens), sequence (P07550 whole entry, looked up): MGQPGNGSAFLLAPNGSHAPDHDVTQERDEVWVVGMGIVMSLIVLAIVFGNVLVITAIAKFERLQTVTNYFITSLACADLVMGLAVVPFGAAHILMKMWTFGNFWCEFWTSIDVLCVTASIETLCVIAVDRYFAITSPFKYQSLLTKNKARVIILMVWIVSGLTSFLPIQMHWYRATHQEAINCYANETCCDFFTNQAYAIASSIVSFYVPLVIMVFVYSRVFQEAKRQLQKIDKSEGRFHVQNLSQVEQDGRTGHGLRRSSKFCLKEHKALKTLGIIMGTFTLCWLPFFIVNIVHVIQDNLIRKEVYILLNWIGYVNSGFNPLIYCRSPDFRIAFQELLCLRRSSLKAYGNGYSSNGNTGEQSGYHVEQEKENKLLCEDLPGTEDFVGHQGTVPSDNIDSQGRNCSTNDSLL

| Structure (SMILES) | activation | Potency |
| --- | --- | --- |
| CCN(CC)c1ccc2c(C)cc(=O)oc2c1 | 8.44% (inactive) |  |
| C/C=C/C(=O)C1=C(C)C=CCC1(C)C | -18.9% (inactive) |  |
| CC(C)=CCC/C(C)=C/C#N | 20.1% (inactive) |  |
| C1CSCCS1 | 12% (inactive) |  |
| CCCCCCCCS(=O)(=O)Cl | -12.9% (inactive) |  |
| O=C1CC2CC1C1CCCC21 (stereo unspecified) | -3.91% (inactive) |  |
| Cc1ccc2oc(=O)ccc2c1 | -13.7% (inactive) |  |
| OCc1ccccc1 | 10.4% (inactive) |  |
| CCCCC(CC)COCC1CO1 (stereo unspecified) |  | inactive |
| OCCC(F)(F)C(F)(F)C(F)(F)C(F)(F)C(F)(F)C(F)(F)F | 2.25% (inactive) |  |
| COCCCOc1ccnc(CS(=O)c2nc3ccccc3[nH]2)c1C (stereo unspecified) | -47.1% (inactive) |  |
| OC[C@H]1O[C@@H]2O[C@H]3[C@H](O)[C@@H](O)[C@@H](O[C@H]4[C@H](O)[C@@H](O)[C@@H](O[C@H]5[C@H](O)[C@@H](O)[C@@H](O[C@H]6[C@H](O)[C@@H](O)[C@@H](O[C@H]7[C@H](O)[C@@H](O)[C@@H](O[C@H]8[C@H](O)[C@@H](O)[C@@H](O[C@H]1[C@H](O)[C@H]2O)O[C@@H]8CO)O[C@@H]7CO)O[C@@H]6CO)O[C@@H]5CO)O[C@@H]4CO)O[C@@H]3CO |  | inactive |
| NC(=O)c1ccccc1Cl | 17.2% (inactive) |  |
| CC(=O)Nc1ncc([N+](=O)[O-])s1 | -4.38% [at 42.5 µM] (inactive) |  |
| NC(=O)CCCCC(N)=O | -5.15% (inactive) |  |
| CS(=O)(=O)O | 11.3% (inactive) |  |
| CCCCCCCCOCCC#N | -0.391% (inactive) |  |
| CCOC(=O)CN1CCCC1=O | 2.93% [at 42.5 µM] (inactive) |  |
| COS(C)(=O)=O | 0.6% (inactive) |  |
| O=C(O)c1cc(=O)c2c(OCC(O)COc3cccc4oc(C(=O)O)cc(=O)c34)cccc2o1 |  | inactive |
| CC(=O)CC(C)(C)C1CCCCC1 | 0.197% (inactive) |  |
